Measurements reported in PubChem BioAssay (NCI).
Compounds without any hit were thinned out: in the full panel of roughly 83,000, 20% have a hit.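 A percent growth of 40 corresponds to 60% growth inhibition; 0 means no net growth; -100 means all cells died. Active threshold: below 10.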 Active and inactive are the calls of the source.

Legend:
Assay in all cases: NCI-60 one-dose screen, 48 h (100 = growth as untreated, 0 = no growth, -100 = all killed)
Conditions in all cases: 10 µM unless noted
SK-MEL-2 melanoma = tested on: SK-MEL-2 melanoma
EKVX NSCLC = tested on: EKVX NSCLC
SN12C renal = tested on: SN12C renal
UO-31 renal = tested on: UO-31 renal
TK-10 renal = tested on: TK-10 renal
ACHN renal = tested on: ACHN renal
A498 renal = tested on: A498 renal
CCRF-CEM leukemia = tested on: CCRF-CEM leukemia
MOLT-4 leukemia = tested on: MOLT-4 leukemia
CAKI-1 renal = tested on: CAKI-1 renal

Measured: growth

CC(O)/C=C/C=C/C(O)CC/C=C/C(=O)NCC(C)(C)O (stereo not given)
inactive: SK-MEL-2 melanoma 81.9% | EKVX NSCLC 107% | SN12C renal 99.2% | UO-31 renal 78.4% | TK-10 renal 109% | ACHN renal 106% | A498 renal 99.7% | CCRF-CEM leukemia 95% | MOLT-4 leukemia 76.2%

Cc1ccc(O)c(C(=O)O)c1
inactive: SK-MEL-2 melanoma 109% | EKVX NSCLC 118% | SN12C renal 104% | UO-31 renal 94% | TK-10 renal 72.7% | ACHN renal 106% | A498 renal 99.9% | CCRF-CEM leukemia 98.1% | MOLT-4 leukemia 97.7%

CS(=O)(=O)OCCN(CCOS(C)(=O)=O)c1ccc(/C=N/Nc2ccc([N+](=O)[O-])cc2[N+](=O)[O-])cc1
inactive: EKVX NSCLC 81.7% | SN12C renal 77.6% | UO-31 renal 88.9% | TK-10 renal 112% | ACHN renal 84.6% | CAKI-1 renal 70.4% | CCRF-CEM leukemia 55.5% | MOLT-4 leukemia 88.4%

COc1cc2oc(-c3cccc(C(=O)Nc4ccc(Cl)cc4)c3)cc(=O)c2c(OC)c1OC
active: CAKI-1 renal 8.22%
inactive: EKVX NSCLC 48.2% | SN12C renal 33.2% | UO-31 renal 23.2% | TK-10 renal 38.6% | ACHN renal 33.2% | MOLT-4 leukemia 36.1%

COc1cc(NCCN(CC(C)C)C2CCCC2)c2ncccc2c1
inactive: EKVX NSCLC 95.2% | SN12C renal 93.1% | UO-31 renal 83.7% | TK-10 renal 109% | ACHN renal 82.2% | CAKI-1 renal 97.1% | A498 renal 75% | CCRF-CEM leukemia 121% | MOLT-4 leukemia 90.9%

N#Cc1c(Nc2ccccc2)nn2cc(-c3nc4ccccc4s3)c(N)nc12
inactive: EKVX NSCLC 71.9% | SN12C renal 89.6% | UO-31 renal 83.4% | TK-10 renal 107% | ACHN renal 59% | CAKI-1 renal 82.6% | CCRF-CEM leukemia 79.2% | MOLT-4 leukemia 93.7%

Clc1ccc(C2CC(c3cccc(Nc4ccncc4)c3)=NN2c2cc(Cl)cc(Cl)c2)cc1 (stereo not given)
active: MOLT-4 leukemia 7.7%
inactive: EKVX NSCLC 74.3% | SN12C renal 76.3% | UO-31 renal 71.2% | TK-10 renal 94.8% | ACHN renal 77.2% | CAKI-1 renal 55.3% | A498 renal 85.6% | CCRF-CEM leukemia 11.3%

COc1cc2nc(-c3ccc(C(F)(F)F)cc3)cc(OCCCN3CCCCC3)c2cc1OC
active: CAKI-1 renal 0.476%
inactive: EKVX NSCLC 69.4% | SN12C renal 45.7% | UO-31 renal 30.5% | TK-10 renal 105% | ACHN renal 38.2% | CCRF-CEM leukemia 42.4% | MOLT-4 leukemia 35.8%

c1ccc(Cn2nc3c(c2-c2ccccc2)-c2oncc2CC3)cc1
inactive: EKVX NSCLC 90.1% | SN12C renal 95.3% | UO-31 renal 82.7% | TK-10 renal 107% | ACHN renal 97.6% | CAKI-1 renal 77.9% | A498 renal 89.4% | CCRF-CEM leukemia 80.4% | MOLT-4 leukemia 79.8%

NC(=O)CN1CCN(c2ccccc2Cl)CC1
inactive: EKVX NSCLC 108% | SN12C renal 109% | UO-31 renal 82.7% | TK-10 renal 116% | ACHN renal 103% | CAKI-1 renal 96.4% | CCRF-CEM leukemia 115% | MOLT-4 leukemia 111%

CC1CCN(C(=O)OCc2nc3nc(Cl)nc(N4CCOCC4)c3[nH]2)CC1
inactive: EKVX NSCLC 40.4% | A498 renal 42.2%
active: SN12C renal -61.4% | UO-31 renal -100% | TK-10 renal -91.8% | ACHN renal -100% | CAKI-1 renal -73.8% | CCRF-CEM leukemia -7.16% | MOLT-4 leukemia 0.0264%

COc1ccc(/C=C/C(=O)c2ccc(OC)c(OC)c2)cc1O
inactive: EKVX NSCLC 87.4% | SN12C renal 73.8% | UO-31 renal 63.9% | TK-10 renal 83.8% | ACHN renal 86% | CAKI-1 renal 62.9% | CCRF-CEM leukemia 62.5% | MOLT-4 leukemia 67.2%

Cc1cn(-c2cc(C(=O)Nc3cccc(C#Cc4cccc5[nH]nc(N)c45)c3)cc(C(F)(F)F)c2)cn1
inactive: EKVX NSCLC 68% | SN12C renal 62.3% | UO-31 renal 30.2% | TK-10 renal 58.5% | ACHN renal 30.3% | CAKI-1 renal 79.6% | CCRF-CEM leukemia 47.4% | MOLT-4 leukemia 36.5%

COc1ccc(CC(C)=C(c2ccc(OCCN(C)C)cc2)c2ccc(OCCN(C)C)cc2)cc1
inactive: EKVX NSCLC 88.5% | SN12C renal 75.2% | UO-31 renal 60.6% | TK-10 renal 99.6% | ACHN renal 98% | CAKI-1 renal 84% | MOLT-4 leukemia 64.6%

CCCCCCCCCCCCCCCC(=O)OC[C@@]1(O)C[C@@]23CC[C@@H]4C(C)(C)[C@H](O)CC[C@@]4(C)[C@@H]2CC[C@H]1C3
inactive: EKVX NSCLC 100% | SN12C renal 96% | UO-31 renal 92.4% | TK-10 renal 101% | ACHN renal 108% | CAKI-1 renal 94.2% | A498 renal 105% | CCRF-CEM leukemia 100% | MOLT-4 leukemia 101%
